Among the data in the supplement of paper PMC6555819 are PBM binding z-score values, retold here.

The subject of one experiment is PPARg DBDmut:RXRa IVT, anti-PPARg (DBD mutation: PPARg1 K132A/R137A, NR concentration 270 nM, RXRa partner concentration 90 nM). Nature of the experiment: PBM binding z-score (relative to random genomic background probes); higher = stronger binding; sequences stand for … in GC…GCGATTGACAGCGTAGAATGAAGG
The procedure, abridged:
(§1)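 On custom Agilent 4×180K arrays, double-stranded probes with 34-nt variable regions carried direct-repeat seeds, single-nucleotide variants, half-site ablations or random human genomic background. Ligand-free nuclear receptor dimers were applied for 1 h, and binding was read with antibodies against each partner (one per run). Binding z-scores come from regression-normalized fluorescence, with the random background probes as reference.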
For the sequence AGAATGAGGTTAAGTTCAGGGAAACAGAATACAT, the PBM binding z-score was 1.62.
The same measure, in the same setting: as for CCTACTGGACCAAGGTCATTGATCAGTCAAAGCA, the figure is 0.0744; as for ATCTCTAGGTTAAGATAGTTCAGTGAATGCAAAT, 1.33; as for CAAACTAGTTCAAGAGGTCAAAGTCCGCTTCCCG, -0.123.
Consider CCTACTGGGCCATTCAGAGGTCAATGATCATATG, for which the PBM binding z-score was found to be 0.0847.
Still for that read-out and setting: the same measure for AGAATGGGGTTACCAAAGATCAGGGAAACGCTTG: 1.57; for ATCGAAAGGTCCAAGGTGAGTATACCCACCCGAA: 0.0343; for ACTCGGATGACAAAGGTCAGAGCTACGCCAGTGA: 0.403.
Same read-out and setting: the same measure for AGTCAAAGTTCATCTAGGTAACATAAGATATGCT: 1.75; for CCTAGTTGGTCAAGGTCACACCCGCTATAGGTAC: 0.989.
Still for that read-out and setting: as for TCTAGTTGGTCACGGAGGTCACAAACGACGGGTA, the figure is 0.857; as for AGAATGAGGTTAAACGTAGATCAGGGAAGAAAGT, 1.56.
ACTTACGGCTCAACGAGGTTATAGCACGCGTATA gave a PBM binding z-score of 0.327.
The same measure, in the same setting: the same measure for AATACAGGGTGACTAGGCCAGAGTAGGTACGAAT: 1.24; for GCTGCTAGTTCAACTGATGGTCAGCTAAAGCTCG: -0.37; for TAGCCTAGGTCATTCAGGGGCCAGCATAGAAAGC: 0.63.
In turn, TTGCCTAGGTCATTGGGCCAGTATAGTACGCATC displayed a PBM binding z-score of 0.969.
Still for that read-out and setting: the same measure for AGAATGAGATTACCAAAGATCAGGGAAACGCTTG: 0.561.
Turning to ATCGAAAGGTCGACCAGGTGAGTATACACCGTTT, the PBM binding z-score worked out at 0.944.
Still for that read-out and setting: the same measure for CCTTACGGGTTACTCCAGGTTATAGCATCGGAGT: 0.298.
Consider TCTGCTAGGTCAACGTTGGTCAGCTAATCTGCTA, for which the PBM binding z-score was -0.219.
Same read-out and setting: the same measure for ATATGTAGGATAGCTGGGGTCATTCAGACTAGGC: 0.891; for CCTAGCAGGCCAATCTAGGTCACTCAAGGCTTGA: -0.0838.
The sequence CAAACTAGGTCACAGTGGTCAAAGTCCGTGCGTA gave a PBM binding z-score of 2.06.
Still for that read-out and setting: the same measure for CAAACTAGGTCACTAAAGGTCAAAGTCGAATGAC: 4.79.
For GCTTACGGGTCCAAGGTTATAGCATGAATAGAAT, the PBM binding z-score was 0.865.
Same read-out and setting: the same measure for ATATGTAGGTTATCGGGTCATACAGTTTGCGCAT: 3.33; for TACCCTAGGTCATTCAGGGGCCAGTATAGAAAGC: -0.205.
Still for that read-out and setting: the same measure for TCTTGTAGATCAACAGGAGGTTAATAAAGATCGA: 0.688; for TCTAGTTGGTCTAAGGTCACACACTCGAAATGCG: 1.67; for TAGCCTAGGTCATGGGCCAGTGTACCACGCGAAC: 0.332.
CCTACGGGGCCACGAAAGGTCATTGATTCAGTGA: the PBM binding z-score was -0.766.
Same read-out and setting: the same measure for TCTTGTAGATCGATAGAGGTTAAGAAAGTGCGCT: 0.295; for AGAATGAGGTTACCAAAGGTCAGGGAAACGCTTG: 1.08.
The sequence CCGAGTTGGTCAAGGTCACACACGCTATAGGTAC yielded a PBM binding z-score of 0.702.
On the same count and under the same terms, as for ACTTACGGGTCTACGAGGTTATAGCACGCGTATA, the figure is 0.196.
On the same count and under the same terms, as for AGTCAAAGTTCAGGACGACGTAACGTAAAGCACG, the figure is 0.437.
On the same count and under the same terms, as for CGTCCAAGGTCAGCGGGTCAGTGAAAGCGACGTG, the figure is -0.302.
ATATGTAGGTTAGCTGGGGTCCTTCAGACTAGGC returned a PBM binding z-score of 1.74.
Still for that read-out and setting: the same measure for GATATAGGGTCAGCTAGAGGCCAGAGTATGGAAA: 0.476.

In the next experiment the test system is PPARg DBDmut IVT, anti-PPARg (DBD mutation: PPARg1 K132A/R137A, NR concentration 270 nM). The experiment is described as above. In outline:
as §1
With AGAATGAGGTTAAGTTCAGGGAAACAGAATACAT, the PBM binding z-score is 0.811.
Same read-out and setting: the same measure for CCTACTGGACCAAGGTCATTGATCAGTCAAAGCA: 0.144; for ATCTCTAGGTTAAGATAGTTCAGTGAATGCAAAT: 1.32; for CAAACTAGTTCAAGAGGTCAAAGTCCGCTTCCCG: 0.442.
Still for that read-out and setting: the same measure for CCTACTGGGCCATTCAGAGGTCAATGATCATATG: -0.339; for AGAATGGGGTTACCAAAGATCAGGGAAACGCTTG: 1.15; for ATCGAAAGGTCCAAGGTGAGTATACCCACCCGAA: 0.185.
Same read-out and setting: as for ACTCGGATGACAAAGGTCAGAGCTACGCCAGTGA, the figure is 0.346; as for AGTCAAAGTTCATCTAGGTAACATAAGATATGCT, 1.67; as for CCTAGTTGGTCAAGGTCACACCCGCTATAGGTAC, 0.599.
Take TCTAGTTGGTCACGGAGGTCACAAACGACGGGTA: the PBM binding z-score was determined as 0.878.
Still for that read-out and setting: the same measure for AGAATGAGGTTAAACGTAGATCAGGGAAGAAAGT: 1.02; for ACTTACGGCTCAACGAGGTTATAGCACGCGTATA: 0.825; for AATACAGGGTGACTAGGCCAGAGTAGGTACGAAT: 0.872.
Same read-out and setting: as for GCTGCTAGTTCAACTGATGGTCAGCTAAAGCTCG, the figure is -1.33; as for TAGCCTAGGTCATTCAGGGGCCAGCATAGAAAGC, 0.0516; as for TTGCCTAGGTCATTGGGCCAGTATAGTACGCATC, -0.224.
On the same count and under the same terms, as for AGAATGAGATTACCAAAGATCAGGGAAACGCTTG, the figure is 0.0997; as for ATCGAAAGGTCGACCAGGTGAGTATACACCGTTT, 0.642; as for CCTTACGGGTTACTCCAGGTTATAGCATCGGAGT, -0.838.
Sequence TCTGCTAGGTCAACGTTGGTCAGCTAATCTGCTA had a PBM binding z-score of 0.673.
The same measure, in the same setting: the same measure for ATATGTAGGATAGCTGGGGTCATTCAGACTAGGC: 1.52; for CCTAGCAGGCCAATCTAGGTCACTCAAGGCTTGA: -0.865.
On the same count and under the same terms, as for CAAACTAGGTCACAGTGGTCAAAGTCCGTGCGTA, the figure is 1.68.
Turning to CAAACTAGGTCACTAAAGGTCAAAGTCGAATGAC, the PBM binding z-score is 2.9.
On the same count and under the same terms, as for GCTTACGGGTCCAAGGTTATAGCATGAATAGAAT, the figure is -0.558.
For the sequence ATATGTAGGTTATCGGGTCATACAGTTTGCGCAT, the PBM binding z-score came to 1.78.
Sequence TACCCTAGGTCATTCAGGGGCCAGTATAGAAAGC showed a PBM binding z-score of 0.64.
Same read-out and setting: the same measure for TCTTGTAGATCAACAGGAGGTTAATAAAGATCGA: 0.752.
Sequence TCTAGTTGGTCTAAGGTCACACACTCGAAATGCG displayed a PBM binding z-score of 1.64.
Same read-out and setting: as for TAGCCTAGGTCATGGGCCAGTGTACCACGCGAAC, the figure is 0.203; as for CCTACGGGGCCACGAAAGGTCATTGATTCAGTGA, -1.47; as for TCTTGTAGATCGATAGAGGTTAAGAAAGTGCGCT, 0.641.
On the same count and under the same terms, the same measure for AGAATGAGGTTACCAAAGGTCAGGGAAACGCTTG: 0.912; for CCGAGTTGGTCAAGGTCACACACGCTATAGGTAC: 0.995.
Same read-out and setting: as for ACTTACGGGTCTACGAGGTTATAGCACGCGTATA, the figure is 0.723; as for AGTCAAAGTTCAGGACGACGTAACGTAAAGCACG, -0.388.
Take CGTCCAAGGTCAGCGGGTCAGTGAAAGCGACGTG: the PBM binding z-score was -0.244.
Same read-out and setting: the same measure for ATATGTAGGTTAGCTGGGGTCCTTCAGACTAGGC: 2.65; for GATATAGGGTCAGCTAGAGGCCAGAGTATGGAAA: 0.427.
